Assay results published in PubChem BioAssay AID434973 (Sanford-Burnham Center for Chemical Genomics, 2010).
About 4,900 (1.5%) of roughly 330,000 compounds were called active. For the sample, actives were picked, then their nearest neighbours and some compounds at random. Values without a mark were called inactive.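 The calls were made as follows: active = inhibition above about 50% at the single test dose (limit read from the data); inactive = the rest.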

Each compound was assayed against Sentrin-specific protease 7 (Homo sapiens) (UniProt Q9BQF6) (assay: blockers of human SENP7 peptidase activity – biochemical, luminescence, uHTS, primary screen (AID 434973;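 also: plate controls were DMSO with enzyme for no effect and no enzyme buffer wells for full effect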)). Settings: recombinant SENP7, Z-RLRGG-aminoluciferin luminescence, 40 min; at 5 µM; hits give high values.

Row | SMILES | inhibition
1 | COC(=O)c1ccc(NC(=O)Nc2ccc(C)cc2)cc1 | -0.387%
2 | CC(=O)c1ccc(NC(=O)c2ccc3c(Cl)c4c(nc3c2)CCCC4)cc1 | -3.44%
3 | O=C(OCc1ccc([N+](=O)[O-])cc1)C1CC(=O)N(Cc2ccccc2Cl)C1 (stereo unspecified) | 2.69%
4 | Cc1c(NC(=S)NC(=O)CCc2ccccc2)c(=O)n(-c2ccccc2)n1C | -7.18%
5 | COc1cc(NC(=O)CCS(=O)(=O)c2ccc3c(c2)oc(=O)n3C)cc(OC)c1 | 1.53%
6 | COc1ccc(CNC(=O)COc2ccccc2C(=O)c2cnn(-c3ccccc3)c2)cc1OC | 60.9% (active)
7 | Cc1ccc(C(=O)NCC(=O)O)s1 | -11.9%
8 | COC(=O)c1ccc(NCC(=O)N2CCCCCC2)cc1 | -4.94%
9 | COc1ccc2c(CC(=O)OCC(=O)Nc3ccccc3[N+](=O)[O-])coc2c1 | -12%
10 | CC(=O)Oc1ccc2c(c1)C(=O)c1ccccc1C2=O | 12.2%
11 | CN1CCN(c2ccc(NC(=O)c3ccc4c(c3)OCCO4)cc2Cl)CC1 | -1.01%
12 | Cc1cccc(OCC(=O)Nc2ccc(NC(=O)c3ccco3)c(C)c2)c1 | 7.42%
13 | Clc1ccc(-c2csc(-c3ccncc3)n2)cc1 | -6.3%
14 | CC1CN(C(=S)SCC(=O)c2ccccc2)CC(C)O1 (stereo unspecified) | 1.97%
15 | NC(=O)Cc1nc2scc(-c3ccc(Cl)cc3)c2c(=O)[nH]1 | -2.34%
16 | CCN1C(=O)c2cccc3c(S(=O)(=O)Nc4ccccc4O)ccc1c23 | 11.4%
17 | CC(=O)Nc1ccc(C(=O)Nc2cccc(S(=O)(=O)NC3=NCCC3)c2)cc1 | -0.0847%
18 | Brc1ccc(-c2nnc(-c3ccccc3)o2)o1 | 57.6% (active)
19 | O=C(c1cnn2ccccc12)N1CCc2ccccc21 | 52.8% (active)
20 | CCOC(=O)c1ccc(NC(=O)c2cc(=O)[nH]c3ccccc23)cc1 | 4.62%
21 | Cc1cccc(NC(=O)c2cc(N3C(=O)CCC3=O)ccc2Cl)n1 | 6.63%

Row | SMILES | inhibition
22 | COc1ccccc1N(CC(=O)N/N=C(\C)c1ccccc1O)S(=O)(=O)c1ccc(C)cc1 | 3.18%
23 | COc1ccc(N2C(=O)CCC(C(=O)Nc3ccccn3)C2c2ccc(OC)c(OC)c2)cc1 (stereo unspecified) | 9.84%
24 | Cn1c2c(c(=O)n(C)c1=O)C1c3ccccc3OCC1C(C)(C)O2 (stereo unspecified) | -0.167%
25 | O=C(CN1C(=O)CC(c2ccccc2)S(=O)(=O)c2ccccc21)NC1CCCC1 (stereo unspecified) | 2.74%
26 | Cc1ccnc(NC(=O)CCCOc2ccccc2)c1 | -12.2%
27 | COC(=O)c1ccc([C@@H](O)[C@H](C)C(=O)CC(=O)OC(C)(C)C)cc1 | 6.36%
28 | O=C(Nc1ccn(Cc2ccccc2F)n1)c1ccc(COc2ccc(Cl)cc2Cl)o1 | -4.47%
29 | COc1ccc(NC(=O)c2ccco2)cc1NC(=O)c1ccc(C#N)cc1F | 1.99%
30 | Cc1[nH]n(C)c(=O)c1N=Nc1ccc(S(C)(=O)=O)cc1 | 0%
31 | O=C(OCc1ccccc1F)c1ccc2c(c1)OCCO2 | 84.2% (active)
32 | CCCCN(CC)C(=O)c1ccccc1Oc1ccccc1 | 6.13%
33 | Cc1cc(C(=O)Cn2cnc3cc([N+](=O)[O-])ccc3c2=O)c(C)n1CC1CCCO1 (stereo unspecified) | 1.73%
34 | CC(OC(=O)c1ccc(Cl)cc1O)C(=O)NCCC1=CCCCC1 (stereo unspecified) | -16.5%
35 | CC(=O)Oc1ccc2c(=O)oc(-c3ccc([N+](=O)[O-])cc3)nc2c1 | 97.5% (active)
36 | COc1cc(OC)cc(-c2nc(=S)n3ccsc3n2)c1 | 0.18%
37 | Cc1ccccc1C(=O)Nc1ccc(N2CCCCCC2)cc1 | 60.8% (active)
38 | COCc1nnc(NC(=O)c2ccc3c(c2)OCO3)s1 | 12.1%
39 | O=C(CCNS(=O)(=O)c1cccs1)N1CCN(c2ccc(F)cc2)CC1 | -1.51%
40 | O=C(O)c1ccc(N/N=C/c2ccc3ncccc3c2)cc1 | 99.3% (active)
41 | CN1CCN(S(=O)(=O)c2ccc(Nc3ccc(F)cc3)nc2)CC1 | -1.19%
42 | O=C(Cc1ccccc1)NNS(=O)(=O)c1ccc([N+](=O)[O-])cc1 | 3.61%

Row | SMILES | inhibition
43 | O=C(Nc1ncccc1O)c1ccc(C(=O)c2ccccc2)cc1 | -3.01%
44 | COc1ccccc1-c1nnc(-c2ccc(F)cc2)o1 | 50.3% (active)
45 | COc1cc(N=Cc2c(O)c3ccccc3oc2=O)c(OC)cc1Cl | -0.159%
46 | O=C(COC(=O)c1ccc2c(c1)OCCO2)NCc1ccccc1Cl | -9.15%
47 | O=C(Cc1ccc(S(=O)(=O)N2CCOCC2)s1)N1CCN(c2ccc(C(F)(F)F)cc2[N+](=O)[O-])CC1 | -8%
48 | Cc1nn2cc(-c3ccc(Cl)cc3)cnc2c1Br | 88.2% (active)
49 | Cc1nn(C(C)(C)C)c(OC(=O)CC(C)C)c1S(=O)(=O)c1ccccc1 | 4.96%
50 | Cc1cccc(Nc2nc(-c3ccccc3)cs2)n1 | 92.9% (active)
51 | COc1cc2ccccc2cc1C(=O)Nc1nc(C)c(C(C)=O)s1 | -4.32%
52 | Cc1cccc(C(=O)OCC(=O)Nc2ccc(F)cc2)c1 | -5.6%
53 | O=C(CN1CCOCC1)N1CCCc2c1c(=O)oc1ccc(OCc3ccccc3)cc21 | 4.73%
54 | CC(=O)Nc1ccc(S(=O)(=O)Nc2cc(C)cn(Cc3ccc(C)cc3)c2=O)cc1 | 2.97%
55 | O=C(Nc1ccc(Cl)cc1)/C(=C1\CCCN1)[N+](=O)[O-] | 16.3%
56 | CCC1(CC)NC(=O)N(CC(=O)OCC(=O)Nc2ccc(C(F)(F)F)cc2)C1=O | -0.704%
57 | N#Cc1ccccc1NC(=O)c1ccc2c(c1)OCO2 | 2.46%
58 | C(=N/Nc1cc(N2CCOCC2)nc(N2CCOCC2)n1)/c1ccccc1 | 31.9%
59 | CC(Oc1ccc(Br)cc1Br)C(=O)NC1CCCC1 (stereo unspecified) | 4.39%
60 | Cc1cccc(N(CC(=O)N=Nc2c(O)[nH]c3ccccc23)S(C)(=O)=O)c1C | 5.39%
61 | O=S(=O)(NCC1CC1)c1ccc(F)c(Cl)c1 | 2.72%
